Experimental findings from PubChem BioAssay AID434970 (Sanford-Burnham Center for Chemical Genomics, 2010) are described below.

Among all 11,000 compounds or so, about 310 (2.8%) were called active. No stated cut-off is given here; in the data, active means activity change below about -85%; inactive means the rest. Many of the other results were omitted from the sample, so actives are more common in it than they were.

For this assay, the system named is intestinal alkaline phosphatase [Mus musculus]. Kind of assay: activators of mouse IAP, confirmation, biochemical, luminescence, single concentration (AID 434970). The conditions noted are these: purified mouse IAP, CDP-Star luminescence, 30 min, at 10 µM; activation factor: measured here: IAP activation factor, stronger effect = higher value; activity change, negative = activation: stronger effect = lower value.
For `CN(c1ccccc1C(=O)NCc1ccccn1)S(C)(=O)=O`, the activation factor stood at 1.03 and the activity change, negative = activation was -3.4% (inactive).
Taken in the same sequence, the figures for `O=C(Nc1ccccc1)Nc1nc(-c2ccc(F)cc2)cs1` were 1.62 and -62.5% (inactive).
For `CC1CCCCC1NC(=S)Nc1ccc(SC(F)F)cc1` (configuration not stated), in that order: 1.52 and -51.8% (inactive).
For `O=C(Nc1ccc(F)cc1)Nc1cccc(Br)c1`, in that order: 1.74 and -73.8% (inactive).
For the molecule `CN=C1N(C)C[C@@H]2[C@@H]3C(=O)N(Cc4ccccc4)C(=O)[C@@H]3[C@](Cc3ccccc3)(C(=O)OC)N12`, the activation factor worked out at 1.16 and the activity change, negative = activation is -16.1% (inactive).
Taken in the same sequence, the figures for `Cc1ccc(C)c(S(=O)(=O)N2CCN(CC(=O)NC(=O)NCc3ccccc3)CC2)c1` were 0.972 and 2.8% (inactive).
For `CCOc1ccc(C2C(C#N)=C(N)N(c3sc4c(c3C#N)CCCC4)C3=C2C(=O)CCC3)cc1` (configuration not stated), in that order: 0.903 and 9.65% (inactive).
Turning to `C[C@H](CO)N1C[C@H](C)[C@@H](CN(C)S(C)(=O)=O)Oc2ccc(NC(=O)Nc3ccc(C(F)(F)F)cc3)cc2C1=O`, the activation factor amounted to 1.83 and the activity change, negative = activation was -83.2% (inactive).
As for `CCCCNC(=S)Nc1ccc(Oc2ccccc2)cc1`, the activation factor stood at 1.71 and the activity change, negative = activation is -70.5% (inactive).
Taken in the same sequence, the figures for `CCN(CC)S(=O)(=O)c1ccc(Cl)c(C(=O)Oc2cccnc2)c1` were 0.919 and 8.05% (inactive).
Turning to `Cc1cc(C)c2c(-n3cccc3)c(C(=O)NNS(=O)(=O)c3ccc(Br)cc3)sc2n1`, the activation factor is 0.865 and the activity change, negative = activation is 13.5% (inactive).
For `Nc1ccccc1NC(=O)c1ccccc1`, in that order: 1.09 and -8.9% (inactive).
For `COc1ccc(COC(=O)Nc2cc3c(C(F)(F)F)nn(C)c3s2)cc1`, in that order: 1.23 and -23.1% (inactive).
Taken in the same sequence, the figures for `COC(=O)c1sccc1NC(=O)c1cc(OC)cc(OC)c1` were 0.928 and 7.2% (inactive).
For `COc1ccc(C(=O)Nc2cccc(C(C)=O)c2)c(OC)c1OC`, the activation factor came to 0.951 and the activity change, negative = activation is 4.95% (inactive).
As for `C=CCn1cc(CN2CCC(C(=O)Nc3cccc(-c4cccc(Cl)c4)c3)CC2)c(C)n1`, the activation factor is 3.74 and the activity change, negative = activation is -274% (active).
Taken in the same sequence, the figures for `CCCNC(=O)c1csc2c1CCCCC2` were 0.955 and 4.55% (inactive).
For the molecule `COc1ccc(NC(=O)NC23CC4(C)CC(C)(CC(C)(C4)C2)C3)cc1`, the activation factor came to 2.08 and the activity change, negative = activation was -108% (active).
Taken in the same sequence, the figures for `COc1ccc(CCNC(=O)NC2CCCCC2)cc1` were 0.976 and 2.4% (inactive).
For `Cn1c(=O)c2c(nc(NC3CCCCC3)n2CC(O)COc2ccccc2)n(C)c1=O` (configuration not stated), in that order: 1.01 and -0.8% (inactive).
Take `Fc1cccc(NC(=S)NCc2ccc(Cl)cc2)c1`: the activation factor worked out at 1.31 and the activity change, negative = activation is -30.9% (inactive).
Taken in the same sequence, the figures for `Cc1cc(C)nc(SCc2nnc(SCC(=O)Nc3ccccc3C)n2Cc2ccco2)n1` were 0.974 and 2.65% (inactive).
Taken in the same sequence, the figures for `Cc1ccc(CNC(=O)c2ccc(NC(=O)CCS(=O)(=O)c3cccs3)cc2)cc1` were 0.978 and 2.15% (inactive).
Taken in the same sequence, the figures for `OCCCN1c2ccccc2Nc2nnc(-c3ccccc3)cc21` were 3.08 and -208% (active).
Consider `COCC(C)NCc1cccc(OC)c1OC` (configuration not stated), for which the activation factor stood at 1.14 and the activity change, negative = activation is -14.2% (inactive).
On to `Cc1cc(C)nc(N2CCC(C(=O)NCc3cccc(C(F)(F)F)c3)CC2)n1`, for which the activation factor stood at 0.95 and the activity change, negative = activation is 5.1% (inactive).
Taken in the same sequence, the figures for `CCn1nc(C)c(CN2CCC(C(=O)Nc3cccc(-c4cccc(Cl)c4)c3)CC2)c1C` were 4.74 and -374% (active).
For `CSc1cccc(NC(=O)NCc2cccc(CNC(=O)Nc3cccc(SC)c3)c2)c1`, in that order: 1.62 and -61.9% (inactive).
For `COC(=O)C(NC(=O)CCc1c(C)nc2ncnn2c1C)C(C)C` (configuration not stated), in that order: 0.949 and 5.15% (inactive).
As to `COc1ccccc1C(=O)NCCN1CCN(C(=O)c2ccccc2OC)CC1`, the activation factor came to 1.1 and the activity change, negative = activation is -10.1% (inactive).
Consider `C#CCOCCOCCOCCNc1nc(N2CCN(C(=O)CCCCCCCCCCNC(=O)[C@H]([C@@H](C)CC)n3cc(CCCCCN)nn3)CC2)nc(N2CCN(C(=O)CCCCCCCCCCNC(=O)[C@@H]([C@H](C)O)n3cc(C)nn3)CC2)n1`, for which the activation factor was 4.1 and the activity change, negative = activation was -310% (active).
Taken in the same sequence, the figures for `CC(NC(=O)C1CCC1)c1ccccc1` (configuration not stated) were 1.12 and -11.9% (inactive).
For `COc1ccc(OC)c(NC(=O)C(=O)/C=C(\O)c2cc(OC)ccc2OC)c1`, in that order: 0.905 and 9.55% (inactive).
For `O=C(CSc1nnc(-c2ccco2)n1Cc1ccco1)NCc1ccccc1`, the activation factor came out at 1.11 and the activity change, negative = activation is -11.1% (inactive).
For `CC(CCc1ccccc1)NC(=O)c1ccncc1` (configuration not stated), in that order: 0.938 and 6.2% (inactive).
For `CCOc1ccc2nc(NC(=O)Nc3ccccc3)sc2c1`, in that order: 1.04 and -3.8% (inactive).
